A selection: hits, their analogues and other compounds. The true share with any hit is near 7.9%.
HCMV antiviral: blocks human cytomegalovirus replication. AID 1259415. HFF cells, HCMV-luciferase reporter, 72 h; hits give low values. activity change, negative = inhibition, % at 57.5 µM. hit rate 4.5% among 410,000; in the data active means activity change below about -60%; inconclusive means no clear call, values can overlap the other calls; inactive means above about -39%
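Steps: HFFs plated, 16 h 37C; compounds added; HCMV-luciferase added to MOI 1 PFU/cell; 72 h 37C; OneGlo reagent, 5 min room temperature; luminescence read, normalized to controls.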
Lassa entry inh: inhibitors of Lassa virus binding or cell entry. Lassa virus pseudotype entry inhibition, cell reporter. Potency, µM (series often up to 37.9 µM), inactives show at the highest dose activity change, negative = inhibition, hits mostly inhibitors. hit rate 1.2% among 300,000; calls by dose curve; tested in HEK293 cells; further: potency means the concentration at half of the fitted maximal effect; nearly all actives have a fitted effect of over 50% in size
HCV inh: blocks hepatitis C virus; Huh7.5.1 HCVcc-Cre infection, luciferase reporter, 44 h; Potency, µM (doses to about 41.8 µM), for the others: at the highest dose activity change, negative = inhibition, usual class: inhibitors; AID 651820; hit rate 3.4% among 340,000; active means well fitted inhibition curve with a large enough effect; inconclusive means small, poorly fitted or top-dose-only effect, or another doubt; inactive means no such curve, though single readings can be large or run the other way; further: potency means the concentration at half of the fitted maximal effect
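Cells seeded at 1,000/well and cultured 4 h, then compounds added followed by HCVcc-Cre virus (~0.5 moi). After 44 h further culture, luciferase substrate was added, plates held 15 min at room temperature, and luminescence read for 15 sec.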
FMDV inh: blocks foot and mouth disease virus; FMDV antiviral cell-based qHTS; hit rate 1.2% among 410,000; AID 1159524; Potency, µM (series often up to 57.9 µM), inactives show top-dose activity change, negative = inhibition, most hits filed as inhibitors; calls by dose curve; tested in HEK293T cells; further: read-out not given here; potency means the concentration at half of the fitted maximal effect; nearly all actives have a fitted effect of over 45% in size
MARV entry inh: blocks Marburg virus binding to or entry into cells; AID 540276; Potency, µM (series often up to 37.8 µM), without a hit: at the highest dose activity change, negative = inhibition, hits mostly inhibitors; hit rate 1.8% among 300,000; Marburg virus pseudotyped entry inhibition, cell reporter; calls by dose curve; tested in HEK293 cells; further: potency means the concentration at half of the fitted maximal effect
Starred values were filed as active, the others as inactive; u = inconclusive; x = no result shown; ! = not active in a repeat; [ ] = remark or other dose. On the % scale 0 is the no-effect control and ±100 the full control effect.

SMILES	HCMV antiviral	Lassa entry inh	HCV inh	FMDV inh	MARV entry inh
O=C(CCSCc1ccccc1Cl)N1CCN(c2ccc(F)cc2)CC1	-63.8*	10.1%[46.1 µM]	x	3.1%	x
O=C(CN1CCc2ccccc21)NC(=O)NCc1ccccc1	-22.3	-11.3%	3.3%	11.7%	1.9%[46.1 µM]
COc1ccc(Cc2nccc3cc(OC)c(OC)cc23)cc1OC	-76.5*	u	3.16µM*!	17.8µM*	u
O=C1CCC[C@H]2[C@@H](Cc3ccccc3)[C@@H](NS(=O)(=O)c3ccc([N+](=O)[O-])cc3)CC[C@]23CCCN13	-30.0	x	x	x	x
COC(=O)C1=C(C)NC(=O)NC1c1ccc(-c2ccc(Cl)cc2)o1 (centres undefined)	u	x	8.91µM*	-27.5%	x
Cc1ccc(C(=O)COC(=O)c2cccc(NC(=O)c3ccc([N+](=O)[O-])cc3[N+](=O)[O-])c2)cc1	124.2	u	11.2µM*	u	u
CSCCC(NS(=O)(=O)c1ccc(C)c(C(=O)O)c1)C(=O)O (centres undefined)	-63.8*	-3.9%[46.1 µM]	2.3%	-0.1%	0.3%[46.1 µM]
CNC(=S)N1N=C(c2ccc(C)cc2)CC1c1ccc(Br)cc1 (centres undefined)	7.4	u	u	14.8%	u
O=C(Nc1cc(SCCO)cc([N+](=O)[O-])c1)c1ccc(Br)o1	-35.8	u	u	31.6µM*	u
COc1ccc(-n2cnc3ccccc32)cc1	-73.9*	u	-17.9%	x	u
COc1ccc(S(=O)(=O)N2CCCC2CNC(=O)C(=O)Nc2ccc(C)cc2)cc1 (centres undefined)	u	u	u	-0.4%	u
O=c1[nH]c(-c2ccccn2)nc2ccccc12	-106.4*	u	u	-14.7%	u
O=C(NC1CCCC1)c1ccccc1OCc1ccccc1	u	-3.9%	7.94µM*	u	-25.9%
Cc1cc(C)c[n+](C2=C([O-])c3ccccc3C(=O)/C2=N\S(=O)(=O)c2cccs2)c1	0.0	x	u	39.8µM*	x
CC(C)[C@H](N)C(=O)OCCOCn1cnc2c(=O)[nH]c(N)nc21	-6.3	x	0.501µM*!	-11.2%	x
CC(C)Oc1ccc(CNC(=O)c2ccc3nc(C(C)C)oc3c2)cc1	8.6	u	x	22.4%	x
COc1cc(=O)n2c(c1C(=O)NCc1nccs1)CCN(Cc1ccccc1F)CC2	x	x	x	-7.7%	x
O=C(c1ccccc1F)N1CC(=O)N2[C@@H](CO)[C@H](c3ccc(Br)cc3)[C@@H]2C1	14.0	x	x	x	x
COc1ccc(-c2csc(NC(=O)COC(=O)Cc3ccccc3)n2)cc1OC	x	3.6%	-10.7%	x	-1.5%
CC(=O)Nc1cc2oc3ccccc3c2cc1[N+](=O)[O-]	-83.8*	0.8%	u	40.4%	2.6%
Cc1ccc(C)c(OCC(O)CN2CCC(Cc3ccccc3)CC2)c1 (centres undefined)	-111.5*	x	10.9%	u	x
CCOC(=O)c1c(C)[nH]c(CCC(=O)Nc2ccccc2C(=O)OC)c1C	-72.6*	-17.4%[46.1 µM]	x	-8.2%	x
Cc1ccc2nc3c(c(N)c2c1)CCN3c1ccccc1	16.3	u	u	u	u
S=C(NCC1CCCO1)N1CCN(c2ccccc2)CC1 (centres undefined)	-31.2	0.1%	5.3%	13.1%	u
O=C(c1cccnc1)N1C[C@H]2[C@@H](c3ccccc31)[C@@H](CO)N2C(=O)Nc1ccccc1Cl	0.0	x	x	x	x
SMILES	HCMV antiviral	Lassa entry inh	HCV inh	FMDV inh	MARV entry inh
Cc1ccccc1OCC(=O)OCC(=O)NCC1CCCO1 (centres undefined)	7.6	9.3%[46.1 µM]	16.0%	-9.6%	16.8%[46.1 µM]
COc1cc(C(=O)OCCc2cc3ccccc3c(=O)o2)cc(OC)c1OC	2.6	x	3.55µM*	u	x
CCCCCCc1cc2cc(C(=O)Nc3ccccc3)c(=O)oc2cc1O	-100.1*	3.55µM*	4.47µM*	u	2µM*
CCOc1ccc(CCNC(=O)CCCn2nc(C)c3c(C)n(-c4ccccc4)nc3c2=O)cc1	u	x	u	-14.5%	x
O=C1C(=Cc2ccccc2[N+](=O)[O-])Cc2ccccc21	-95.6*	x	x	u	x
C/C(O)=C(/C#N)c1nc2ccccc2[nH]1	-21.6	6.4%	3.3%	-12.7%	4.0%[46.1 µM]
COc1ccccc1-c1cc(C(=O)N/N=C/c2ccc(C)o2)c2ccccc2n1	-25.2	u	-10.5%	-16.0%	u
Cc1ccc2nc(NC(=O)c3ccccn3)sc2c1	-98.4*	x	u	8.91µM*	u
O=S(=O)(c1ccc(NC(=S)Nc2ccccc2)cc1)N1CCOCC1	-26.9	18.1%	15.5%	29.4%	4.3%
Cc1c(C(=O)NCC2COCCO2)cnn1-c1nccc(-c2cccs2)n1 (centres undefined)	x	x	x	32.0%	x
O=C(NCCN1CCOCC1)c1cnn(-c2nccc(-c3cc4ccccc4o3)n2)c1C1CC1	x	x	x	-10.6%	x
O=C(Cn1ncc2c([nH]c3ccccc32)c1=O)N1CCCCC1	-6.5	x	12.2%	-5.5%	x
CS(=O)(=O)c1nc2c(cc1C#N)CCCC2	-25.0	-9.6%	-11.3%	-15.2%	4.9%
COc1ccc(/C=N/NC(=S)Nc2ccccc2[N+](=O)[O-])cc1O	-65.9*	23.1µM*	u	-1.9%	u
Cc1ccc(C)c(CN2C(=O)c3ccccc3S(=O)(=O)c3ccc(C(=O)N4CCN(c5ccccn5)CC4)cc32)c1	-71.4*	u	x	-3.6%	u
Cc1ccc2c(c1)[C@H]1[C@H](CO2)[C@H](c2ccccc2)[C@]2(C)C(=O)Nc3ccccc3C(=O)N12	-76.4*	x	-18.9%	0.0%	x
C[n+]1ccc(/C=C/c2ccc3ccccc3c2)cc1	x	x	x	-2.1%	x
O=c1nc(/C=C/c2cc([N+](=O)[O-])ccc2Cl)cc(C(F)(F)F)[nH]1	-68.4*	-17.4%	-4.0%	0.0%	-29.9%
CC(C1CC1)N(Cc1ccccc1)C(=O)NC(=O)c1ccc(F)cc1 (centres undefined)	19.7	11.2µM*	-1.8%	11.6%	4.7%
Fc1ccc(F)c(Nc2c3c(nc4ccc(Cl)cc24)CCC3)c1	-68.6*	-7.3%[46.1 µM]	x	u	u
COc1ccc(/C=N/Nc2nccnc2Cl)cc1	108.1	8.2µM*	-0.9%	x	u
CCC(=O)Nc1ccc(C(=O)OCc2ccccc2)cc1	-14.6	16.4%[46.1 µM]	-0.5%	29.6%	u
O=[N+]([O-])c1ccc(/C=N/Nc2nc(N3CCCCCC3)nc(N3CCCCCC3)n2)o1	-11.1	u	u	u	u
CC(Oc1ccccc1)C(=O)Nc1nc(-c2ccccn2)cs1 (centres undefined)	u	-19.0%	u	-20.6%	-14.4%[46.1 µM]
CCOC(=O)C1(CCc2ccccc2)CCN(Cc2ccc(O)cc2)CC1	-3.3	x	u	u	x
C[C@H](CO)N1C[C@H](C)[C@H](CN(C)S(C)(=O)=O)OCc2ccccc2-c2c(n(C)c3ccccc23)C1=O	9.9	x	x	71.0%	x
COc1ccc(C(=O)N/N=C\c2ccc(OC)c(COc3ccccc3Br)c2)c(OC)c1	-18.2	x	17.8µM*	-22.9%	x
CCOC(=O)N=Nc1c2ccccc2c2nc3no[nH]c3nc12	-100.1*	u	0.562µM*	2µM*	u
O=C(CSc1ccc(-c2cccnc2)nn1)Nc1ccc(Br)cc1	u	u	12.6µM*	u	-23.8%

Compound activity: PubChem, National Center for Advancing Translational Sciences (NCATS)
